Bioassay records: PubChem BioAssay, University of Kansas High Throughput Screening Laboratory
Sampled rows, rich in hits. Any-hit rate of the full collection: about 3.5%.
mHTT CaM bind: mutant huntingtin-calmodulin interaction inhibitors – biochemical, AlphaScreen, primary screen; P42858; AlphaScreen His-mHTT/GST-CaM binding, luminescence; inhibition, % at 15 µM; 3.6% of 190,000 active; AID 1671202, 2021;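 note: 0% = both proteins with DMSO and 100% = one protein alone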
Pf apPOL block: Pf-apPOL inhibitors, biochemical, fluorescence; Plasmodium falciparum apicoplast DNA polymerase (apPOL); Recombinant Pf-apPOL, molecular beacon fluorescence, 1.5 h; inhibition, % at 10 µM; 0.25% of 210,000 active
* hit, by the source's call; / = not tested or not shown; + = active, no number; ! = repeats disagree. Cut-off read from the data, not from the text of the source: active = inhibition above about 50%; inactive = the rest.

SMILES	mHTT CaM bind	Pf apPOL block
C=CCNC(=O)C1CC(c2cc(OC)ccc2OC)=NO1 (stereo not given)	-8.0	-3.9
Cn1c(-c2ccc(F)cc2)csc1=Nc1ccccc1	18.0	18.4
O=C1c2ccccc2C(=O)c2c1ccc(C(=O)N1CCC3(CC1)OCCO3)c2NCCO	41.0	1.1
COc1ccc(OC)c(C2NC(C(=O)O)CS2)c1 (stereo not given)	46.0	-6.9
O=C1NC(=Nc2ccccc2Cl)S/C1=C/c1cccc(C(=O)O)c1	4.0	-6.9
O=C(Nc1ccc(Cl)cc1)Nc1nnc2ccccn12	4.4	-2.0
CC(=O)Nc1nonc1N1C(=N)S/C(=C\c2ccc(-c3cccc(C(F)(F)F)c3)o2)C1=O	56.0*	-12.6
Brc1ccc2ncnc(N3CCN(Cc4ccccc4)CC3)c2c1	23.6	-3.6
O=C(CSc1ccc(-c2ccccn2)nn1)Nc1ccc(F)c(F)c1	99.4*	-5.8
O=C(c1ccc(-c2ccccc2)cc1)N1CCN(C(=O)c2cccnc2)CC1	8.9	-8.2
CCN1CCN(C(=O)c2ccc(-c3nc4ccccc4n(CC(C)C)c3=O)cc2)CC1	20.5	-0.7
O=C1CC(c2ccccc2Cl)CC2=C1C(c1coc3ccccc3c1=O)Nc1ccccc1N2 (stereo not given)	26.0	10.2
O=[N+]([O-])c1cc(C=Nc2ccc(Cl)cc2)ccc1Cl	19.0	1.9
COc1ccc(OC)c(CNc2ccc([N+](=O)[O-])cc2C)c1	50.7*	5.4
O=C(c1cc2c(s1)CCC(C(=O)N1CCCC1)C2)N1CCCC1 (stereo not given)	-3.3	-1.2
Cn1nc(COCc2ccccc2)c2c1CCN(S(=O)(=O)c1ccc(Cl)cc1)C2	35.6	-3.6
COc1cccc2c1OC1(CCCCC1)N1N=C(c3cccs3)CC21 (stereo not given)	43.0	-23.9
COc1ccc(CC(=O)N2CCN(c3nc4ccncc4n(CC(C)C)c3=O)CC2)cc1	-2.5	-11.0
CC(=O)Nc1ccc(C(=O)NCc2ccc(F)c(Cl)c2)c(N2CCCCC2)c1	98.7*	1.2
N#C/C(=C\c1cccc(F)c1)c1nc2ccccc2[nH]1	100.0*	-4.0
O=C1CCCC2=C1C(c1ccc(Br)cc1)C1C(=O)c3ccccc3C1=N2 (stereo not given)	69.0*	-0.6
NC(=S)N/N=C/c1cc(Br)cc(Br)c1O	+	/
CCOC(=O)c1cccc(NC(=O)N2CCC3(CC2)Nc2cc(F)ccc2-n2cccc23)c1	67.9*	-2.3
CCC(Oc1ccccc1)C(=O)Nc1cc(OC)c(Cl)cc1OC (stereo not given)	-8.9	-4.0
Cc1ccc(NC(NC(=O)Nc2ccccc2)C(Cl)(Cl)Cl)cc1 (stereo not given)	85.0*	-0.8
SMILES	mHTT CaM bind	Pf apPOL block
CC(C)c1ccc(NC(=O)C(=O)NCc2ccc3c(c2)OCO3)cc1	-4.3	-2.0
N#CC1=C(N)C(C#N)(C#N)C(c2cccnc2)C2CCCC=C12 (stereo not given)	5.0	7.2
COc1ccccc1N1C(=O)C=C(c2ccc(Cl)cc2)C1=O	20.0	0.1
Cc1ccc(N2C(=O)NC3CC2(C)Oc2ccc(Br)cc23)cc1Cl (stereo not given)	55.0*	-4.0
O=S(=O)(c1ccc2c(c1)CCCC2)N1CCCn2nc(-c3cccnc3)cc2C1	-2.5	-2.9
CCCN1C(=O)C2CCC(=O)N2c2ccc(C(=O)NCc3cccc(C)c3)cc21 (stereo not given)	25.1	-7.5
Cn1cc2c3c(cccc31)CN(C(=O)c1ccc(Br)cc1)CC2	54.3*	-4.7
Cc1ccccc1N=C1Nc2ccc(Cl)cc2N[C@]12C[C@H]1CCCC(=O)N3CC[C@@H](C2)[C@@H]13	24.9	2.7
Cc1ccsc1CCNS(=O)(=O)c1ccc2[nH]c3c(c2c1)CCCCC3	96.2*	-1.9
Cc1ccc(Cl)cc1N1CCN(CCNC(=O)C2(n3cccc3)CCCCC2)CC1	56.2*	-15.3
COc1ccccc1CN1CCC(N2CCN(CCO)CC2)CC1	0.5	-3.3
CCOC(=O)CC[C@@H]1CC[C@]2(CCCN(S(=O)(=O)c3ccccc3)C2)O1	-3.7	-3.7
Cn1nc(COCc2ccccc2)c2c1CCN(S(=O)(=O)c1ccc(F)cc1)C2	29.8	1.6
O=C(CSc1ncccn1)c1ccc2c(c1)Cc1ccccc1-2	-5.7	2.1
COC(=O)c1sc2ccccc2c1NC(=O)c1ccccc1Cl	-6.0	1.7
NS(=O)(=O)C#Cc1ccccc1	-9.0	-2.8
O=C(NCC1CCCO1)C1CCN(c2ncccc2-c2nc(-c3ccccc3)no2)CC1 (stereo not given)	-0.4	-3.5
COC(=O)c1cc(Nc2ccc3c(c2)OCO3)c2cccc(F)c2n1	51.0*	-3.3
Oc1oc(-c2ccccc2Br)nc1C=Nc1cccc(Cl)c1	4.0	-5.2
Cc1nc2c(C(=O)NCCc3ccccc3)c[nH]n2c(=O)c1Cc1ccc(Cl)cc1	68.0*	-4.7
c1ccc2c3c([nH]c2c1)CCCC3	36.8	/
CC(C)C(=O)N1CCCC(c2ccnc(-c3ccccc3)n2)C1 (stereo not given)	1.7	-3.4
CCOc1ccc(C(=O)NCC2(O)CCCC2)cc1	-0.1	-7.8
O=C(c1cccc(N2CCNC(c3ccccc3)C2)n1)N1CCN(c2ccccc2)CC1 (stereo not given)	26.8	8.2
COc1ccccc1Oc1c(C)oc2cc(OC(=O)c3ccc(F)cc3)ccc2c1=O	-1.3	-7.2
SMILES	mHTT CaM bind	Pf apPOL block
O=C(CCN1C(=O)c2ccccc2C1=O)Nc1cc(C(F)(F)F)ccc1Cl	3.0	-6.3
CCCC(=O)NC(c1ccc(N(C)C)cc1)c1cc(Cl)c2cccnc2c1O (stereo not given)	43.0	-1.7
COc1ccc(C(=O)NC(c2ccc(OC)c(OC)c2)c2cc(Cl)c3cccnc3c2O)cc1 (stereo not given)	72.0*	1.5
CC1CCN(C(=O)CSc2cn(Cc3ccc(Cl)cc3)c3ccccc23)CC1	91.0*	-3.6
Cc1cccc(NC(c2cccc(O)c2)c2ccc3ccc(C)nc3c2O)n1 (stereo not given)	89.0*	-12.5
O=C1C(Nc2ccccc2)=C(NS(=O)(=O)c2ccccc2)C(=O)c2ccccc21	15.7	0.2
Cc1ccccc1C(=O)N1CCc2nc(-c3ccccc3)ncc2C1	4.1	1.2
Cn1c(-c2nc(C(=O)NCCCN3CCCC3=O)cs2)cc2ccccc21	14.3	-25.1
CC1=C(C#N)c2nc(N)c(C#N)c(C)c2/C1=C/c1ccc(O)cc1	64.0*	-4.0
CCN(CC)C(=O)CSc1nc2n[nH]c(C)c2c(=N)n1-c1ccc(C)c(Cl)c1	14.0	-3.4
COc1ccccc1NC1OC(=O)c2ccccc21 (stereo not given)	-1.0	-3.1
COc1ccccc1NC(=O)CC(NCCC1=CCCCC1)C(=O)O (stereo not given)	2.1	-3.3
COc1cccc(C=c2sc3nc(=O)c(Cc4ccccc4)nn3c2=O)c1OC(C)=O	-1.9	3.4
CC(C)N1C(=O)c2ccccc2C1C(=O)NC1CCCCC1 (stereo not given)	-5.0	-13.3
Cc1c(Cc2ccccc2)sc(NC(=O)c2ccccc2Br)c1C(N)=O	16.0	2.0
Cn1nc(C(=O)NCc2ccccc2)c2c1CCN(C(=O)c1ccc(C#N)cc1)C2	20.6	-2.2
Cc1cccc(C2=NN(c3ccccc3)[C@@H](C(=O)N3CCOC3=O)[C@@H]2c2ccccc2)c1	-32.2	-5.5
COCCn1cc2c3c(cccc31)CN(C(=O)c1ccccc1Br)CC2	68.7*	-6.7
Cn1cccc1C1CC(c2ccc(F)cc2)=NN1C(=O)CN1CCCCC1 (stereo not given)	70.2*	-3.9
